PubChem BioAssay (Tox21)
Several values for one entry are separate records, joined by “and”; a condition that tells them apart may be missing. Identical values can stand only once. Inconclusive results are not listed. Where a call stands in place of a potency, no number is given. Values without a mark were called inactive. Activity calls are given as the source filed them. Calls come from the whole dose curve; as a rule, active = well fitted curve in the direction sought with a large enough effect in the repeat runs; inconclusive = weak or mixed curves; inactive = no such curve, though single readings can be large; an effect the other way counts as inactive or inconclusive.

Key:
[1] = molecular target: Cytochrome P450 2C19 (Homo sapiens) (UniProt P33261); test: Cytochrome P450 Family 2 Subfamily C Member 19 (CYP2C19) small molecule antagonists: luciferase reporter qHTS assay (AID 1671197); note: nearly all actives have a fitted effect of over 65% in size; note: potency is the fitted concentration of half-maximal effect
Sequence of Cytochrome P450 2C19 (Homo sapiens) (P33261 whole entry, looked up): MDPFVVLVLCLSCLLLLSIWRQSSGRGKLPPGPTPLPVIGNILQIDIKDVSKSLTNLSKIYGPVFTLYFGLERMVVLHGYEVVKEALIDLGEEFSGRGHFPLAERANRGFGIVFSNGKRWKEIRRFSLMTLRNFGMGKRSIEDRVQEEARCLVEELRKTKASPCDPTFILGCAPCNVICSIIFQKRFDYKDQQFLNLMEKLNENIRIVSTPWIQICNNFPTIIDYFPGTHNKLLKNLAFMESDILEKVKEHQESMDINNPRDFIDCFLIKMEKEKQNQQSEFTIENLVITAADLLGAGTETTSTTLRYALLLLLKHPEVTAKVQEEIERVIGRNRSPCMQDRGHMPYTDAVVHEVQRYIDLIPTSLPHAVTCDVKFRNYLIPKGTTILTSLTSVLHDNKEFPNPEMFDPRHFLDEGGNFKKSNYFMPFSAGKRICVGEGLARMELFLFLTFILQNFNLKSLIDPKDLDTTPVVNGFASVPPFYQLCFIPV
In short: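 P450-Glo CYP2C19 screening system; proluciferin substrate; DMSO compound stocks; 10 min RT preincubation; NADPH regeneration, 1 h at 37C; luciferin detection reagent, 20 min RT; luminescence as RLU.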

[2] = molecular target: Cytochrome P450 2C9 (Homo sapiens) (UniProt P11712); test: Cytochrome P450 Family 2 Subfamily C Member 9 (CYP2C9) small molecule antagonists: luciferase reporter qHTS assay (AID 1671198); note: nearly all actives have a fitted effect of over 50% in size; note: potency is the fitted concentration of half-maximal effect
Sequence of Cytochrome P450 2C9 (Homo sapiens) (P11712 whole entry, looked up): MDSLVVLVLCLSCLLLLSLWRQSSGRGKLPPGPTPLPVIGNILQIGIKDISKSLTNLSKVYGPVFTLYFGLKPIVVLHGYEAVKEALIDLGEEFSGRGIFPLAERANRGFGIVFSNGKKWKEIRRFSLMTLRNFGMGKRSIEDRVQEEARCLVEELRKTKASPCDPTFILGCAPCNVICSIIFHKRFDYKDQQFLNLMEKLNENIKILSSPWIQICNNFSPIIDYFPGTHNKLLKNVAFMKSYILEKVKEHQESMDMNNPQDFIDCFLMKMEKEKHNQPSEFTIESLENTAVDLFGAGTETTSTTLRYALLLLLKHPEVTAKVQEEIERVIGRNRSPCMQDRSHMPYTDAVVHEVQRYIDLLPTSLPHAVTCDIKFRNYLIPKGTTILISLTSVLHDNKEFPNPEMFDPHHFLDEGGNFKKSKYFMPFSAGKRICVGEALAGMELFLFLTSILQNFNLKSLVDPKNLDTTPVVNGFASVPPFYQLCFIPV
In short: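 P450-Glo proluciferin substrate with CYP2C9 enzyme; 10 min RT preincubation, then NADPH regeneration 1 h at 37C; luciferin detection reagent 20 min RT, luminescence in relative luminescence units.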

[3] = molecular target: Cytochrome P450 1A2 (Homo sapiens) (UniProt P05177); test: Cytochrome P450 Family 1 Subfamily A Member 2 (CYP1A2) small molecule antagonists: luciferase reporter qHTS assay (AID 1671199); note: nearly all actives have a fitted effect of over 50% in size; note: potency is the fitted concentration of half-maximal effect
Sequence of Cytochrome P450 1A2 (Homo sapiens) (P05177 whole entry, looked up): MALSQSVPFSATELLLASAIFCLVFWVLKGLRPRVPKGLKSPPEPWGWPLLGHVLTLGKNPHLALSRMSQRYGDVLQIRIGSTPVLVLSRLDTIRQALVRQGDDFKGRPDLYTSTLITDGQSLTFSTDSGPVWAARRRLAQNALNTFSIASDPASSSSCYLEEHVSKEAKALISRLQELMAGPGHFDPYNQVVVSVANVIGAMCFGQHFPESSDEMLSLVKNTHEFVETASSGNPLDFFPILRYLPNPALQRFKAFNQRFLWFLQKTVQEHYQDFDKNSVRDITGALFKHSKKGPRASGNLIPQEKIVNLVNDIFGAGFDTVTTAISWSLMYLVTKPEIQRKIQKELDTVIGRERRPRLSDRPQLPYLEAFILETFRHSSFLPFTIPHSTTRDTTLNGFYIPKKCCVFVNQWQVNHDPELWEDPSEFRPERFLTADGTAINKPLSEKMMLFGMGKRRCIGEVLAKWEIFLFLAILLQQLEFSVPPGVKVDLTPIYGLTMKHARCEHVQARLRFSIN
In short: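 Inhibition of CYP1A2 conversion of proluciferin to luciferin, detected by luminescence. Reaction run 1 h at room temperature with NADPH regeneration after brief compound preincubation.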

[4] = molecular target: Cytochrome P450 3A4 (Homo sapiens) (UniProt P08684); test: Cytochrome P450 Family 3 Subfamily A Member 4 (CYP3A4) small molecule antagonists: luciferase reporter qHTS assay (AID 1671201); note: nearly all actives have a fitted effect of over 50% in size; note: potency is the fitted concentration of half-maximal effect
Sequence of Cytochrome P450 3A4 (Homo sapiens) (P08684 whole entry, looked up): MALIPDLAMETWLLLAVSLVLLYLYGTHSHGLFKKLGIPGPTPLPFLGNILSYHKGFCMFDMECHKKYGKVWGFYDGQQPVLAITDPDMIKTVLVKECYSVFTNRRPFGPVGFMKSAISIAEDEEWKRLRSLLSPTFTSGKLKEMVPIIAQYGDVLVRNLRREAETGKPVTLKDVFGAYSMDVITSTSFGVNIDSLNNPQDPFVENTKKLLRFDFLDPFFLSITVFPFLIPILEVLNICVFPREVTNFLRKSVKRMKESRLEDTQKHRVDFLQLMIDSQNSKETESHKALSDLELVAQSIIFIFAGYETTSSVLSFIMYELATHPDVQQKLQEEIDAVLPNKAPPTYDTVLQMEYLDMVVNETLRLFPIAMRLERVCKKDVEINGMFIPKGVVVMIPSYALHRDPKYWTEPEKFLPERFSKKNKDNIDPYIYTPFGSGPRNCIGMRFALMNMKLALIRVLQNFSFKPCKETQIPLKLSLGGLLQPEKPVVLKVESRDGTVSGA
In short: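 CYP3A4 activity was followed with a P450-Glo proluciferin substrate. Test compounds in DMSO were preincubated 10 min; NADPH regeneration then ran 1 h, and light output was read 20 min after detection reagent.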

[5] = molecular target: Voltage-gated inwardly rectifying potassium channel KCNH2 (Homo sapiens) (UniProt Q12809); test: Human Ether-a-go-go-Related Gene (hERG) channel small molecule antagonists: fluorescence cell-based qHTS assay (AID 1671200);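 note: hERG-expressing U2OS cells given a thallium stimulus after FluxOR II dye loading; series mostly up to about 77 µM; nearly all actives have a fitted effect of over 50% in size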
Sequence of Voltage-gated inwardly rectifying potassium channel KCNH2 (Homo sapiens) (Q12809 whole entry, looked up): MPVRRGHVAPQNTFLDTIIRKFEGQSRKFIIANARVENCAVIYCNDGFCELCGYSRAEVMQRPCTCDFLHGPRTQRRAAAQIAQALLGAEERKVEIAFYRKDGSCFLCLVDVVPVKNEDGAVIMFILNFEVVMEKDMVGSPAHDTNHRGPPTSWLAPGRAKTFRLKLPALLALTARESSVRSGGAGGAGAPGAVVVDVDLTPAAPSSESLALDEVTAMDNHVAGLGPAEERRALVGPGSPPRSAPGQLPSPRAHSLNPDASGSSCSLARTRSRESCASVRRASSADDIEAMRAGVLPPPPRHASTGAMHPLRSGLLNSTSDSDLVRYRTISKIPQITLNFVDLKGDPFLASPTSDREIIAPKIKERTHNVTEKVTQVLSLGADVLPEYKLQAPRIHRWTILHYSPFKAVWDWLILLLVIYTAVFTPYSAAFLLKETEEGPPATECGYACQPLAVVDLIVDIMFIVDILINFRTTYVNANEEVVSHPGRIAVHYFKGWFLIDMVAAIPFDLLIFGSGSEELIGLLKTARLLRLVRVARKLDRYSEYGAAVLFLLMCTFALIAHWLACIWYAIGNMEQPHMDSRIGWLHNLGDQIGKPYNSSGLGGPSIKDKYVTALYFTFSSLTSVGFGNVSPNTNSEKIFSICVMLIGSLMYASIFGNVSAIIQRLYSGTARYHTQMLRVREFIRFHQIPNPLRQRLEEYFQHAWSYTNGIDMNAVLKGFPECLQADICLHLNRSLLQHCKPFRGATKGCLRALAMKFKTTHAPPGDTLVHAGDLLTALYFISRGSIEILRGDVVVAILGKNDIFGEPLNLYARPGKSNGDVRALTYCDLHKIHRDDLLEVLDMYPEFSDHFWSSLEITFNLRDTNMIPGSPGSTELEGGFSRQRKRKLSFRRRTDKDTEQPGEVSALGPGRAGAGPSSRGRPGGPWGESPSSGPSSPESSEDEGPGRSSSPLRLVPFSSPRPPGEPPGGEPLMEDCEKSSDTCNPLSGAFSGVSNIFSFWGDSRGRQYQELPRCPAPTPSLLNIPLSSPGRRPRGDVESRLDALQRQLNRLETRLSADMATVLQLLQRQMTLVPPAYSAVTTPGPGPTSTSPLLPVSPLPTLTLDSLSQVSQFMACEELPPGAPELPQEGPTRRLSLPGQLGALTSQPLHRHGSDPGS
In short: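 In this thallium-flux screen, overnight-cultured U2OS cells bearing the channel are dye-loaded in darkness for an hour, rested 10 min at room temperature, and then monitored kinetically at 480/540 nm for two minutes post-stimulus.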

SMILES	Potency [1]	Potency [2]	Potency [3]	Potency [4]	Potency [5]
CN1CCCCC1CCN1c2ccccc2Sc2ccc(S(C)=O)cc21 (stereo not given)	inactive	inactive	inactive	inactive	
S=c1nccc[nH]1	31.8 µM (active)	20 µM (active)	35.6 µM (active)	inactive	inactive
C[Si](Cl)(c1ccccc1)c1ccccc1	1.95 µM (active)	4.37 µM (active)			inactive
Nc1ccc(Oc2ccc(Cl)cc2)cc1	2.47 µM (active)	12.4 µM (active)	34.8 µM (active)	17.5 µM (active)	
Cc1c2ccccc2c(C)c2c1ccc1ccccc12	4.98 µM (active) and 3.99 µM (active)	22.2 µM (active) and 25.2 µM (active)	626 nM (active) and 1.78 µM (active)	22.2 µM (active) and 20 µM (active)	inactive
Nc1cc(Cl)c(O)c(Cl)c1	20 µM (active)	28.3 µM (active)	39.9 µM (active)	8.94 µM (active)	inactive
CN(C)CCN1CCN(c2cccc(Cl)c2)C1=O	inactive	inactive		inactive	inactive
CCOC(=O)c1ccc(C2CCC(NC[C@H](O)COc3ccc(O)c(NS(C)(=O)=O)c3)CC2)cc1 (stereo not given in full)	32.8 µM (active)	5.84 µM (active)	inactive	inactive	
O=c1c(O)c(-c2ccc(O)cc2O)oc2cc(O)cc(O)c12	inactive	21.1 µM (active)		inactive	inactive
C=CC(=O)OCCOC(=O)C=C	inactive	inactive	inactive	inactive	inactive
CC(C)CCOC(=O)/C=C/c1ccccc1	63.5 µM (active)	40.1 µM (active)	22.5 µM (active)	inactive	
Cc1ccc(O)c(N)c1	35.6 µM (active)	15.9 µM (active)	40 µM (active)	15.9 µM (active)	inactive
[Cl][Pt-2]([Cl])([Cl])[Cl]	22.6 µM (active)	25.3 µM (active)	35.7 µM (active)	inactive	
CC1(C)[C@@H](O)CC[C@]2(C)[C@H]3C(=O)C=C4[C@@H]5C[C@@](C)(C(=O)O)CC[C@]5(C)CC[C@@]4(C)[C@]3(C)CC[C@@H]12	inactive	inactive	inactive	inactive	
CCn1c2ccccc2c2cc([N+](=O)[O-])ccc21	7.96 µM (active)	inactive	1.12 µM (active)	inactive	
Cc1cccc2cccnc12	70.5 µM (active)	inactive	44.5 µM (active)	inactive	inactive
Cc1cc(C(C)(C)C)cc(C)c1CC1=NCCN1	inactive	inactive	inactive	inactive	
O=S(=O)(O)c1ccc(N=Nc2c(O)ccc3ccccc23)cc1	11.2 µM (active)	31.7 µM (active)	31.7 µM (active)	35.6 µM (active)	inactive
Fc1ccc(C(c2ccc(F)cc2)N2CCNCC2)cc1	inactive	inactive	inactive	inactive	
Cc1ccc(-c2ccccc2)cc1	inactive	inactive	inactive	inactive	
COC(=O)c1ccccc1C	inactive	inactive	inactive	inactive	inactive
CCCCCCCCCCCCOC(=O)c1ccc(O)cc1	4.02 µM (active)	4.52 µM (active)	12.7 µM (active)	35.9 µM (active)	inactive
CC(=O)[C@H]1CC[C@H]2[C@@H]3CCC4=CC(=O)CC[C@]4(C)[C@H]3CC[C@]12C	3.54 µM (active) and 3.99 µM (active)	22.3 µM (active) and 25.2 µM (active)	31.7 µM (active)	inactive	
Nc1nc2c(ncn2COCCO)c(=O)[nH]1	inactive	inactive	inactive	inactive	
Cc1ccc(O)c(O)c1	inactive	inactive			inactive
CC(C)OC(=O)C(O)(CC(=O)O)CC(=O)O	35.6 µM (active)	35.6 µM (active)		inactive	inactive
O=C1c2ccccc2C(=O)N1SC1CCCCC1	25.2 µM (active) and 39.9 µM (active)	3.99 µM (active) and 7.1 µM (active)	35.5 µM (active) and 35.6 µM (active)	inactive	
